Laboratory results from PubChem BioAssay AID1362 (SRMLSC, 2008).
Among all 190,000 compounds or so, about 4,000 (2.1%) were called active. Cut-off read from the data, not from the text of the source: active = inhibition above about 58%; inactive = the rest, inconclusive results apart; tested in S. cerevisiae. Many of the other results were omitted from the sample, so actives are more common in it than they were.

Experiment: growth inhibition of WT strain, primary screen, mitochondrial fusion inhibitor project, WT and mutant strains, chemical genetic (AID 1362)
Settings: mitochondrial fusion phenotypic screen, at 10 µM
[1] = WT strain, growth inhibition, stronger effect = higher value

For `COCCNC(=S)N(Cc1cccnc1)Cc1ccc(OC)c(OC)c1`, the inhibition [1] was 0.04% (inactive) and the inhibition (mutant strain inhibition) was 0%.
With `Cc1nn(-c2ccccn2)c2c1C(c1ccncc1)C1=C(CC(C)(C)CC1=O)N2` (stereo not drawn) the inhibition [1] was -4.23% (inactive) and the inhibition (mutant strain inhibition) was -14.9%.
In the case of `O=C(NNC(=O)C1CCN(c2ncccn2)CC1)c1ccccc1`, the inhibition [1] is reported as -10.9% (inactive) and the inhibition (mutant strain inhibition) is reported as -13.4%.
For `COc1ccc(CN2CCCC(C(=O)c3ccc(Cl)cc3)C2)cc1Cn1cncn1` (stereo not drawn), the inhibition [1] was -19.6% (inactive) and the inhibition (mutant strain inhibition) was -4.89%.
In the case of `COc1cccc(NC(=S)N(Cc2ccc(C)cc2)Cc2ccccn2)c1`, the inhibition [1] is reported as 4.22% (inactive) and the inhibition (mutant strain inhibition) is reported as 20.6%.
For `C=CCNC(=S)NNC(=O)COc1c(Cl)cc(Cl)cc1Cl`, the inhibition [1] was 67.1% (active) and the inhibition (mutant strain inhibition) was 29.7%.
In the case of `COc1ccccc1-n1c(=S)[nH]c2c(sc(=S)n2-c2ccc(C)cc2C)c1=O`, the inhibition [1] is reported as -7.13% (inactive) and the inhibition (mutant strain inhibition) is reported as -4.6%.
For `Cc1ccc(Cl)cc1NC(=O)C1CCN(S(C)(=O)=O)CC1`, the inhibition [1] was -9.34% (inactive) and the inhibition (mutant strain inhibition) was -12.3%.
In the case of `CCOC(=O)C1(Cc2cccc(OC)c2)CCN(C(C)CC(C)(C)O)CC1` (stereo not drawn), the inhibition [1] is reported as -0.94% (inactive) and the inhibition (mutant strain inhibition) is reported as 20.1%.
With `O=C(Nc1ccc(F)cc1)N1CCCC(c2nc3c(nnn3Cc3ccccc3Cl)c(=O)[nH]2)C1` (stereo not drawn) the inhibition [1] was -0.5% (inactive) and the inhibition (mutant strain inhibition) was 17.4%.
With `Cc1cccc(NC(=O)c2nnn(-c3cccc(C(F)(F)F)c3)c2N)c1` the inhibition [1] was -4.08% (inactive) and the inhibition (mutant strain inhibition) was -7.16%.
For `Cc1ccc(C(=O)OC2CCCN(C)C2)cc1` (stereo not drawn), the inhibition [1] was -13.6% (inactive) and the inhibition (mutant strain inhibition) was -3.26%.
For `Cc1cccc(C)c1NC(=O)C1(C)c2cccc[n+]2CC(=O)N1Cc1cccs1` (stereo not drawn), the inhibition [1] was -7.87% (inactive) and the inhibition (mutant strain inhibition) was 0.75%.
With `Cc1ccc(-c2csc(NNC(=O)c3ccccc3)n2)cc1` the inhibition [1] was 9.24% (inactive) and the inhibition (mutant strain inhibition) was 14%.
For `CN(C)CCSc1nc(N)c2c3c(sc2n1)COC(C)(C)C3`, the inhibition [1] was -20.9% (inactive) and the inhibition (mutant strain inhibition) was -1.39%.
For `Cc1ccc2nsnc2c1S(=O)(=O)N1CCCC1C(=O)O` (stereo not drawn), the inhibition [1] was 2.57% (inactive) and the inhibition (mutant strain inhibition) was -0.55%.
With `O=C(CN1CCN(S(=O)(=O)c2ccc(Cl)s2)CC1)NCc1ccc(Cl)cc1` the inhibition [1] was 61.7% (active) and the inhibition (mutant strain inhibition) was -2.81%.
In the case of `CCn1c(SCC(=O)Nc2cc(C)ccc2C)nnc1-c1cnccn1`, the inhibition [1] is reported as 62.3% (active) and the inhibition (mutant strain inhibition) is reported as 14.8%.
For `CC(=O)NC(NC(=S)Nc1c(C)n(C)n(-c2ccccc2)c1=O)C(Cl)(Cl)Cl` (stereo not drawn), the inhibition [1] was 15.8% (inactive) and the inhibition (mutant strain inhibition) was 0.58%.
In the case of `CC(C)(C)NC(=O)CN1CCC(NC(=O)C23CC4CC(CC(C4)C2)C3)CC1`, the inhibition [1] is reported as -5.35% (inactive) and the inhibition (mutant strain inhibition) is reported as -4.48%.
With `O=C(NCc1ccccc1)C1CCCN(c2nc3ccsc3c(=O)s2)C1` (stereo not drawn) the inhibition [1] was -14.1% (inactive) and the inhibition (mutant strain inhibition) was 0.23%.
In the case of `CCC(C)(C)NC(=O)CN(C(=O)CCC(=O)Nc1cc(C)ccn1)c1ccc2c(c1)OCCO2`, the inhibition [1] is reported as 3.35% (inactive) and the inhibition (mutant strain inhibition) is reported as -3.2%.
In the case of `Cc1nn(CCOc2ccc(Br)cc2)c(C)c1[N+](=O)[O-]`, the inhibition [1] is reported as 3.38% (inactive) and the inhibition (mutant strain inhibition) is reported as -3.33%.
In the case of `Cc1ccc(Nc2cc(C)nc3c(C)ccc([N+](=O)[O-])c23)cc1`, the inhibition [1] is reported as 64.8% (active) and the inhibition (mutant strain inhibition) is reported as 56.9%.
